According to PubChem BioAssay (NCI):
About 79,000 compounds went through this panel and 15% of them were active in at least one assay; those are over-represented in the sample as a whole. Unmarked numbers belong to inactive results. Activity calls are given as the source filed them. No stated cut-off is given here; in the data, active means growth inhibition above about 70%; inactive means the rest.

Tests used:
[1] = NCI Yeast Anticancer Drug Screen. Data for the rad50 strain (AID 155);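 further: 0% = growth of vehicle-only cultures of the same strain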; conditions: S. cerevisiae rad50 strain growth inhibition; at 50.0 µM; hits give high values
Procedure, shortened: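 Genetically altered yeast (DNA repair pathway); compound treatment; growth inhibition vs vehicle ctrl.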

[2] = NCI Yeast Anticancer Drug Screen. Data for the mec2-1 strain (AID 157); conditions: S. cerevisiae mec2-1 strain, at 50.0 µM, hits give high values
Procedure, shortened: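 mec2-1 yeast strain, carrying an alteration in DNA damage repair or cell cycle control, was exposed to compounds; growth inhibition was measured relative to vehicle-treated controls.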

[3] = NCI Yeast Anticancer Drug Screen. Data for the sgs1 mgt1 strain (AID 161);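 further: 0% = growth of cultures given vehicle only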; conditions: S. cerevisiae sgs1 mgt1 strain, at 50.0 µM, hits give high values
Procedure, shortened: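 Compounds are added to genetically altered yeast, and growth is compared with cultures given vehicle alone to give percent inhibition.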

[4] = NCI Yeast Anticancer Drug Screen. Data for the cln2 rad14 strain (AID 165);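 further: 0% = growth equal to vehicle treated cultures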; conditions: S. cerevisiae cln2 rad14 strain, at 50.0 µM, hits give high values
Procedure, shortened: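 Yeast carrying cln2 and rad14 alterations (cell cycle control and DNA damage repair) were exposed to compounds. Growth inhibition was measured against vehicle-treated controls.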

[5] = NCI Yeast Anticancer Drug Screen. Data for the bub3 strain (AID 167); conditions: S. cerevisiae bub3 mutant strain, at 50.0 µM, hits give high values
Procedure, shortened: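 Yeast carrying a defined mutation is treated with each compound, and growth is compared with that of vehicle-exposed cells to give inhibition.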

[6] = NCI Yeast Anticancer Drug Screen. Data for the mlh1 rad18 strain (AID 175); conditions: S. cerevisiae mlh1 rad18 strain growth inhibition; at 50.0 µM; hits give high values
Procedure, shortened: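 Growth inhibition of the yeast strain was measured after compound exposure and expressed relative to vehicle-treated controls. The strain carries defined defects in DNA damage repair.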

Row | SMILES | growth inhibition [1] | growth inhibition [2] | growth inhibition [3] | growth inhibition [4] | growth inhibition [5] | growth inhibition [6]
1 | CO[C@@]12C[C@@H](C)[C@]34O[C@H]3C[C@]3(C)O[C@]43CC1=C(C)C(=O)O2 | 10.2% | 1.2% | 23.6% | 7.5% | 28.4% | -64%
2 | Cc1ccccc1N1C(=O)C2CC=CCC2C1=O (configuration not stated) | -13.3% | 0.25% | 12.2% | -34.8% | -14.4% | -21.6%
3 | O=c1[nH]c2c(Br)cccc2c2ccccc12 | 43.1% | 3.85% | 11.8% | -30.9% | -14.5% | 17.5%
4 | CCCCCOP(=O)(Cc1ccc(Cl)cc1)OCCCCC | 99.6% (active) | 99.7% (active) | 99.5% (active) | 99.5% (active) | 99.4% (active) | 99.5% (active)
5 | CC(C)(C)c1ccc(O)c(C(O)c2ccncc2)c1 (configuration not stated) | 7.3% | -12.4% | 9.15% | -6.75% | 1.6% | 16.6%
6 | CC(=O)OC1OC(C)C(OC(=O)c2ccccc2)C1OC(C)=O (configuration not stated) | 21.1% | -3.15% | 2.3% | -1.25% | 6.25% | 33.6%
7 | Cn1ncc2[nH]c(=O)n(OS(=O)(=O)c3ccccc3)c(=O)c21 | 17.3% | -16.9% | -15.5% | 4.3% | 0.9% | 5%
8 | CCCCCCCCCO/N=C\c1c2c(O)c3c(O)c(C)c4c(c3c1O)C(=O)C(C)(O/C=C\C(OC)C(C)C(OC(C)=O)C(C)C(O)C(C)C(O)C(C)/C=C\C=C(\C)C(=O)N2)O4 (configuration not stated) | -1.15% | 19.9% | 11.5% | -13.9% | -6.6% | 30.8%
9 | Cc1cc(O)c2c(c1)C(=O)C=CC2=O | 6.7% | 5.2% | 1.3% | 4.15% | 10.3% | -25.9%
10 | CCC12CC3(C(=O)OC)OC1C(O)CN1CCc4c(n3c3cc(OC)ccc43)C12 (configuration not stated) | 6.9% | -42.1% | 12.2% | 5.05% | -9.35% | 1.5%
11 | COc1ccc(NC(=O)N(C)Cc2ccccc2Cl)cc1 | -0.35% | -10.8% | 1.9% | -12.6% | 11.2% | 0.4%
12 | CN(C)c1nc2oc(-c3ccccc3)c(-c3ccccc3)c2c2nnnn12 | 12% | 8.05% | 2.65% | 15.8% | 1.65% | -11.9%
13 | C/C(=C\CNc1ncnc2c1ncn2CCC(=O)OC(C)(C)C)CO | -12.3% | -8.7% | -49.1% | 13.1% | 5.6% | -17.6%
14 | O=C(/C=N\O)Nc1ccccc1O | 2.6% | 4.3% | -24.4% | -11.6% | -5.15% | -1.9%
15 | COC(=O)C1=C(C)N(NC(N)=O)C(C)(O)C12CCOC2=O (configuration not stated) | -3.8% | -2.2% | 2.15% | -56.8% | -5.95% | -14.1%
16 | CN(C)CCCNc1ccc2nnn3c4ccc(O)cc4c(=O)c1c23 | -4.2% | 1.25% | 0.9% | 0.15% | 2.65% | 19%
17 | CCOCc1ccccc1C(O)(c1ccc(OC)cc1)c1ccccc1OC (configuration not stated) | 37.6% | 16.3% | 40.9% | 50.8% | 6.85% | 57.4%
18 | CCOC(=O)c1ccc(N)cc1 | 19.2% | 20.1% | -3.1% | -9.55% | -18.6% | -1.8%
19 | COc1ccc2c(c1)C(=O)[C@]1(C)C3(C)OC(=O)C(c4ccccc43)[C@]21C (some centres not stated) | 2.6% | -8.6% | -13.8% | 9.3% | -17.6% | 12.6%
20 | CCOC(=O)CCC1(C(=O)OCC)CCCC1=O (configuration not stated) | -12.9% | -21.3% | -27.4% | -9.7% | 10.6% | -19.3%
21 | CCOC(=O)C(=O)NC12CC3CC(CC(C3)C1)C2 | -16.9% | -17.6% | 1.5% | -4.45% | 24.8% | -8.3%

Row | SMILES | growth inhibition [1] | growth inhibition [2] | growth inhibition [3] | growth inhibition [4] | growth inhibition [5] | growth inhibition [6]
22 | C=CCCCCCCCCCCCCCCCCC | -25.9% | -24.1% | -13.3% | 10.4% | -16.1% | -28%
23 | CCCCNC(=O)C(CCCC)C(CCC)(CCC)CCCC (configuration not stated) | -21.4% | -13% | -16.5% | -35.8% | 55.3% | 3.55%
24 | Nc1cc(=O)[nH]c2ncnn12 | 18.2% | -12% | 2.4% | 6.2% | 4% | 20.1%
25 | N=C1/C(=C/c2ccco2)C(=O)N=C2SC=NN12 | 7.75% | 19.1% | 13.2% | -9.6% | -5.6% | 20.9%
26 | COC(=O)c1cc(C)c2c3ccccc3n(C)c2c1C(=O)OC | 19.6% | -0.4% | -8.9% | -1.5% | -9.9% | -13.5%
27 | O=C(Nc1cc(Cl)ccc1Cl)c1ccccc1Cl | 2.9% | -6.7% | 14.8% | 8.85% | 19.9% | 20.5%
28 | O=C1CSC=NN1c1ccccc1 | -12.8% | -6.75% | -14.9% | -9.75% | 5.75% | 3.9%
29 | CCCCCCCCCCCc1cc(=O)c2c(O)cccc2o1 | -5% | -28.6% | 9.55% | -3.9% | 4% | -14.4%
30 | CCSc1sc(=Nc2ccc(N=c3sc(C)c(SC)s3)cc2)sc1-c1ccc(C)cc1 | -33.6% | -0.75% | -11.2% | -39.1% | 2.25% | -5.2%
31 | Cc1ccc(S(=O)(=O)N/N=C2\CCC3CC3CC\C2=N/NS(=O)(=O)c2ccc(C)cc2)cc1 (configuration not stated) | -0.85% | -4.4% | 0.6% | -9.1% | -2.7% | -5.75%
32 | N#CCCn1nc(SC2CCCCC2)c(=O)[nH]c1=O | -4.05% | 1.95% | 2.45% | 32.3% | 4.75% | 4.3%
33 | CCOC(=O)/C(C#N)=C/c1c(-c2ccccc2)nn2ccccc12 | 42.6% | 26.6% | 28.1% | -2.4% | -7.7% | 20.6%
34 | Cc1ccc(S(=O)(=O)NN(C)C(=O)c2ccccc2)cc1 | -5.95% | -0.75% | 3.05% | -25.2% | 22.8% | -9.05%
35 | CCC1=NCCO1 | 5.85% | 0.25% | -2.1% | 4% | 28.1% | -11.7%
36 | CCN(CC)C(=O)CC(C)(C)O | 4.95% | 9.15% | -5.75% | -0.9% | 6.15% | -1.6%
37 | Brc1c(-c2ccccc2)oc2nc3ccccc3nc12 | 17.2% | 0.2% | 0.2% | 7.45% | 12.6% | 3.8%
38 | Cc1ccc(N=Nc2cc(C)c(N)cc2N)c(S(=O)(=O)O)c1 | -33.3% | -5.35% | -16.4% | -38.5% | 3.45% | -24.5%
39 | C=CCNC(=O)/C=C/C | 1.95% | 0.65% | -2.1% | 1.8% | 9.75% | -4.35%
40 | CCOC(=O)/C(=N\O)C(C)(C)c1ccnc2ccccc12 | -4% | 0.6% | -10.9% | 4.05% | -5% | 4.7%
41 | COc1ccc(C(Cl)=C(c2ccc(OCCN(C)C)cc2)c2ccc(OCCN(C)C)cc2)cc1 | 29.7% | 15.6% | 40.1% | 28.8% | 28.4% | 20.1%
42 | O=C(Nc1ccccc1F)c1c(O)nc2sccn2c1=O | 50.4% | -2.8% | 38.5% | -4.15% | 38.1% | 34%
